Source: PubChem BioAssay
TDP1 cell CPT: DT40-hTDP1 cell growth loss with CPT. chicken DT40 Tdp1-/-;hTDP1 cells + 20 nM CPT, ATP luminescence, 48 h. Potency, µM (highest dose often 46.2 µM), actives largely listed as inhibitors. 12% of 420,000 active. AID 686979; note: nearly all actives have a fitted effect of over 55% in size
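Chicken DT40 Tdp1-/- cells complemented with human TDP1, 400 cells/well, exposed to compounds plus 20 nM camptothecin for at least 48 h at 37 C; viability read as ATP content by CellTiter-Glo luminescence.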
Giardia kill: Giardia lamblia killing | Giardia lamblia trophozoite viability | activity change, % at 7.66 µM, hits read low | 0.15% of 340,000 active; in the data active = activity change below about -80%; inconclusive = between about -30% and that limit;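 note: parasites exposed to compound for two days anaerobically before the ATP read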
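Giardia trophozoites, 100 cells per well, were exposed to compounds for 48 hrs at 37 deg C under anaerobic conditions; viability was then read as ATP content by bioluminescence after 15-30 min at room temperature.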
TDP1 cell noCPT: qHTS for Inhibitors of human tyrosyl-DNA phosphodiesterase 1 (TDP1): qHTS in cells in absence of CPT; DT40 Tdp1-/- hTDP1 cells, no CPT, ATP luminescence, 48 h; Potency, µM (series often up to 46.2 µM), usual class: inhibitors; 15% of 420,000 active; note: nearly all actives have a fitted effect of over 55% in size
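Luminescent ATP content (CellTiter-Glo) served as the growth readout. Knockout chicken DT40 cells expressing human TDP1 were exposed to compounds without camptothecin for a minimum 48 hr at 37 °C.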
IL1B secr inh: blocks inflammasome-driven IL-1 beta release. activity change, % at 57.5 µM. 4.7% of 360,000 active. THP-1 LPS/ATP IL-1B secretion, AlphaLISA, 16 h; active compounds read low; in the data active = activity change below about -50%; inconclusive = mostly about -30% to -49%
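Secreted IL-1B measured by AlphaLISA bead assay after 16 h compound exposure of THP-1 cells; compounds (final up to 57.5 uM) added 1 h before LPS (250 ng/mL) and ATP (1.25 mM) stimulation; lower signal means less secretion.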
ELG1 DNA repair: inhibitors of ELG1-dependent DNA repair in HEK293T cells; HEK293T ELG1-luciferase reporter, luminescence, 16 h; DNA damage induced by 5-fluorouridine; Potency, µM (highest dose often 46.1 µM), hits mostly inhibitors; 2.3% of 330,000 active; AID 504467; note: nearly all actives have a fitted effect of over 55% in size
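DMSO vehicle served as the neutral condition. Each well held 2,000 cells given 5-fluorouridine plus compound; after 16 hr at 37 °C/5% CO2, ONE-Glo was added and luciferase measured 30 min later.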
TDP1 block: inhibitors of human tyrosyl-DNA phosphodiesterase TDP1 | Q9NUW8 | recombinant TDP1, AlphaScreen DNA substrate cleavage | Potency, µM (highest dose often 130 µM), usual class: inhibitors | 0.28% of 350,000 active; note: nearly all actives have a fitted effect of over 40% in size
Target sequence (Q9NUW8 whole entry, looked up): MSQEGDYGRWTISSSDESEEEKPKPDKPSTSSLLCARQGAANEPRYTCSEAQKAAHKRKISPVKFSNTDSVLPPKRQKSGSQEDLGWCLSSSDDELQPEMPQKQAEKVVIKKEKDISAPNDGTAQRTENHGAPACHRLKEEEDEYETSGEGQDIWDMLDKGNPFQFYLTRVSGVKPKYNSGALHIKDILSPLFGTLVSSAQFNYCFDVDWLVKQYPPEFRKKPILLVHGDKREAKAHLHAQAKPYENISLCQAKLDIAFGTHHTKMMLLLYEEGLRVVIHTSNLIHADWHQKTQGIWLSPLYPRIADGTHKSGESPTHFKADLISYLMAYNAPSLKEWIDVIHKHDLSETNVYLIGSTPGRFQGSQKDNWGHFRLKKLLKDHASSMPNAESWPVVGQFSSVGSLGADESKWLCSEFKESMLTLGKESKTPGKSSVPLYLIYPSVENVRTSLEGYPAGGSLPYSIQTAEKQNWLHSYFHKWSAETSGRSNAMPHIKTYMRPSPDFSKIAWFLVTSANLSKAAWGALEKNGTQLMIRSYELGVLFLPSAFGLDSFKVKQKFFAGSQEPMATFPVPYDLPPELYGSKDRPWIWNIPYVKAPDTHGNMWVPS
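Recombinant E. coli-expressed Tdp1 (1 nM) preincubated with compound 15 min at RT, then 5'-biotin/3'-phosphotyrosine-FITC DNA substrate (15 nM) added for 5 min. AlphaScreen beads (10 ug/ml) added, 10 min RT; tyrosine-FITC cleavage read as signal loss.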
Numbers stand for hits; . = inactive; ? = inconclusive; / = not tested or not shown; [ ] = remark or other dose. Rows were chosen to be rich in hits. Some 19% of all compounds tested hit in one or more screens of this group. Unless noted, calls come from the whole dose curve; as a rule, active = well fitted curve in the direction sought with a large enough effect; inconclusive = small, poorly fitted or top-dose-only effect, or another doubt; inactive = no such curve, though single readings can be large; an effect the other way counts as inactive or inconclusive.

SMILES	TDP1 cell CPT	Giardia kill	TDP1 cell noCPT	IL1B secr inh	ELG1 DNA repair	TDP1 block
CCc1ccc(N2CC(C(=O)Nc3ccc(C)c(S(=O)(=O)N4CCOCC4)c3)CC2=O)cc1 (stereo not drawn)	?	.	?	.	21µM	.
COc1ccc(C2Nc3ccccc3C(=O)N2Cc2ccco2)cc1 (stereo not drawn)	?	.	12.6µM	/	/	.
O=c1ccc(-c2ccccc2)nn1Cc1c(F)cccc1Cl	18µM	/	?	/	/	.
O=C(NC(=S)Nc1cccc(O)c1)C1CCCCC1	.	.	?	?	?	.
CCOc1ccc(NC(=O)Cn2sc3nc(C)cc(C)c3c2=O)cc1	2.1µM	.	2.6µM	-89	.	.
O=C(COc1ccc(S(=O)(=O)N2CCOCC2)cc1)Nc1ccccc1C(F)(F)F	.	.	.	.	.	.
CCSc1nc2sc3c(c2c(=O)n1-c1ccccc1C)CCN(C)C3	?	.	29.1µM	.	.	/
CCOc1ccc(OCC)c(NC(=O)c2cc(S(=O)(=O)N3CCCC3)cn2C)c1	.	/	?	/	/	.
COc1ccc(NC(=O)c2ccc(NCCCN3CCOCC3)c([N+](=O)[O-])c2)cc1	21µM	.	18µM	?	.	.
O=C(CO/N=C/c1ccccc1O)N1CCc2ccccc21	?	.	?	.	?	.
Cc1ccc(C(=O)N2CCCC(C(=O)Nc3cccc(-c4ccc(F)cc4)c3)C2)cn1 (stereo not drawn)	16.4µM	.	8.2µM	.	.	.
O=[N+]([O-])c1ccc(Br)c(CN2CCN(c3ncc(Cc4ccccc4)cn3)CC2)c1	?	/	21µM	.	/	/
COc1cc2c(cc1OC)[C@@H]1C(=O)c3ccc4c(c3O[C@@H]1CO2)C=CC(C)(C)O4	0.15µM	/	0.106µM	/	/	.
OCC(CO)(CO)N=Cc1c(O)ccc2ccccc12	?	.	?	.	.	.
COC(=O)C1CN(C(=O)COc2ccc(C)cc2)c2ccccc2O1 (stereo not drawn)	.	.	.	.	.	/
O=C(CSc1nc2ccccc2[nH]1)c1ccc(Cl)s1	.	.	.	.	?	.
CC(C)N(Cc1ccccc1)C(=O)CN1C(=O)CSc2ccc(S(=O)(=O)N3CCCC3)cc21	11.6µM	/	.	/	/	.
N#Cc1ccc(CSc2nnc(-c3c[nH]c4ccccc34)n2-c2ccccc2)cc1	?	.	23µM	-67	?	.
COc1cccc(C(=O)Nc2ccccc2N2CCN(C(=O)c3ccccc3)CC2)c1	?	.	21µM	.	23µM	.
CCc1ccc(N2CC(C(=O)Nc3ccc(OC)c(S(=O)(=O)N4CCOCC4)c3)CC2=O)cc1 (stereo not drawn)	.	/	.	.	/	/
CN1CCN(c2ccc(-c3ccc4ccccc4n3)cc2)CC1	?	?	18.4µM	-65.3	?	.
COCCCNC(=O)CC(c1cc(OC)c(OC)c(OC)c1)N1Cc2ccccc2C1=O (stereo not drawn)	.	/	.	/	/	.
COc1ccc(Sc2nnc(Cc3ccccc3)c3ccccc23)cc1	?	.	?	/	.	.
Cc1ccc(CSc2nnc3[nH]c(=O)cc(C)n23)cc1	.	/	.	/	/	.
COCCn1nnnc1C(c1cccs1)N1CCN(c2nc3ccccc3s2)CC1 (stereo not drawn)	?	.	23µM	.	?	.
SMILES	TDP1 cell CPT	Giardia kill	TDP1 cell noCPT	IL1B secr inh	ELG1 DNA repair	TDP1 block
COc1ccc(/C=C/C(=O)NNC(=O)c2cc(C)oc2C)cc1	.	.	.	-58	.	/
O=C(Nc1ccc(Cl)c(C(F)(F)F)c1)NC1CC2CCCC(C1)N2C1CC1 (stereo not drawn)	11µM	.	11µM	?	/	/
N#Cc1c(-c2ccccc2)c(-c2ccccc2)nn(CC(=O)NNC(=O)Nc2ccc(Cl)c(Cl)c2)c1=O	?	.	?	.	?	.
CCOC(=O)c1[nH]cnc1C(=O)Nc1cccc(Cl)c1	.	.	.	.	.	.
CSCCC(NC(N)=O)C(=O)Nc1ccc(F)c(Cl)c1 (stereo not drawn)	.	.	.	.	.	/
Cc1cc2oc(=O)c(CC(=O)O)c(C)c2c2occ(-c3ccc(F)cc3)c12	.	/	.	/	/	.
Cc1ccc2nc(N/N=C/c3ccccc3C#N)nc(-c3ccccc3)c2c1	?	.	23.1µM	-73.2	20.6µM	.
O=C1CCCC(O)=C1Sc1ccccc1C(=O)O	.	.	.	.	.	/
COc1cc2c(cc1OC)[C@H](C)N(C(=O)NCc1ccccc1)CC2	23µM	.	7.3µM	.	.	/
COCCCn1cnc2c(c1=O)c1nc3ccccc3nc1n2-c1ccc(C)cc1	?	.	?	.	.	.
CC(C)(C)c1ccc(OCCC(=O)Nc2ccc(N3CCOCC3)cc2N2CCOCC2)cc1	16µM	.	16µM	-51	21µM	.
CC(C)CNC(=O)C1CCN(S(=O)(=O)c2ccc3c(c2)OCCO3)CC1	.	.	?	.	.	.[0.505 µM]
Cc1ccc(CSc2nnc(-c3cccc4ccccc34)o2)cc1	/	.	/	/	.	44.7µM
O=C(C[C@H]1C/C=C\CC[C@H](Cc2ccc(F)cc2)C(=O)O[C@@H](c2ccccc2)CNC1=O)N[C@@H](CO)Cc1ccccc1	?	.	?	.	9.2µM	.
CCCC#Cc1ccc2c(c1)O[C@H](CN(C)C(=O)CC1CC1)[C@H](C)CN([C@@H](C)CO)S2(=O)=O	?	/	18.4µM	.	/	/
O=c1cc(CSc2n[nH]c(-c3ccccc3)n2)[nH]c2ccccc12	26µM	/	26µM	/	/	.
COc1cc(NC(=O)c2ccc(-c3ccc(Br)cc3)o2)ccc1NC(=O)C(C)C	14.6µM	.	18.4µM	.	.	.
O=C(N/N=C/c1cccc([N+](=O)[O-])c1O)C(O)(c1ccccc1)c1ccccc1	?	.	25.9µM	.	.	.
Cc1ccc(NC(=O)CN2CCN(S(=O)(=O)c3ccc(F)cc3)CC2)cc1C	?	.	.	.	.	.
C=CCn1c(N)c(C(=O)Nc2ccc(C)cc2)sc1=S	.	.	.	.	?	.
COC(=O)[C@]1(Cc2ccccc2)N[C@H](CN(C)C(=O)Nc2ccc(Cl)cc2)[C@@H]2C(=O)N(C)C(=O)[C@@H]21	?	.	.	.	.	.
COc1cc(OC)cc(C(=O)NCC(=O)NCCN2C(=O)S/C(=C\c3ccc4c(c3)OCO4)C2=O)c1	?	.	18µM	-54	/	/
CC12CCC(=O)N1C(C(=O)Nc1ccccc1N1CCOCC1)CS2 (stereo not drawn)	.	.	.	.	.	.
COc1ccc(OCC(=O)N(Cc2cccs2)C2CCS(=O)(=O)C2)cc1 (stereo not drawn)	.	.	.	.	.	.
CC(=O)OC(C)C	/	/	/	/	/	.
O=S(=O)(c1cccc(S(=O)(=O)N2CCCC2)c1)c1cccc(S(=O)(=O)N2CCCC2)c1	13µM	.	?	.	21µM	.
O=C(NCC1CCCC(CNC(=O)N2CCc3ccccc32)C1)N1CCc2ccccc21 (stereo not drawn)	.	.	.	?	?	.
